Assay outcomes (PubChem)
The list is not random: actives were taken first. Their share in the collection is about 1%.
PriA SSB inh: inhibitors of Klebsiella pneumoniae PriA binding to SSB C-terminal tail, primary screen, biochemical, AlphaScreen | AlphaScreen SSBct-PriA binding, biotinylated peptide | inhibition, % at 33 µM | 0.6% of 430,000 active | AID 1272365, 2023; in the data active = inhibition mostly above about 37%, no sharp cut-off; inactive = mostly below about 20%;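 also: plate controls were negative control peptide for no effect and reference peptide for full effect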
FadD28 FP inh: inhibitors of FadD28 bisubstrate probe binding, primary screen, biochemical, fluorescence polarization, single point | Mycobacterium tuberculosis FadD28 fatty-acid-AMP ligase | inhibition, % at 12.5 µM | 0.22% of 360,000 active; in the data active = inhibition above about 8.5%, passing the limit was not always enough
PrP UTR inh: inhibition of PrP 5' UTR reporter expression | cell-based PrP 5' UTR mRNA reporter, plate reader | inhibition, % (no concentration beside the values) | 0.35% of 340,000 active | AID 488862, 2010; in the data active = inhibition above about 52%; also: 0 = median of the neutral control wells
TcdB GH inh: TcdB glycohydrolase inhibitors, primary screen, biochemical, single point, plate reader | Toxin B (Clostridioides difficile), P18177 | TcdB glycohydrolase enzymatic assay | inhibition, % at 9.99 µM | 0.24% of 350,000 active | AID 652162, 2013; in the data active = inhibition above about 10%
Mtb hypoxia rep: PubChem AID 1159583; M. tuberculosis hypoxia-regulated fluorescent reporter, fluorescence; fluorescence inhibition, % (concentration not given with the values); 0.1% of 300,000 active; in the data active = fluorescence inhibition mostly above about 23%, no sharp cut-off; inactive = mostly below about 17%
BioA inh: M. tuberculosis BioA enzyme inhibitors, primary screen, biochemical, plate reader, single point, HTS | 7,8-diaminopelargonic acid synthase BioA (Mycobacterium tuberculosis) | purified M. tuberculosis BioA enzyme | inhibition, % at 9.99 µM | 0.096% of 360,000 active | AID 602481, 2012; in the data active = inhibition above about 40%
* marks the source's active call; other numbers are inactive results; / = no result given; ! = repeats disagree.

SMILES	PriA SSB inh	FadD28 FP inh	PrP UTR inh	TcdB GH inh	Mtb hypoxia rep	BioA inh
COc1ccc(NC(=S)Nc2ncccc2C)cc1OC	-3	2	-29	2	6	/
COCCN1CCCc2ccc(NS(=O)(=O)c3ccc(F)cc3)cc21	20	/	/	/	/	/
CC(C)(C)C(=O)c1sc(Nc2ccccc2)nc1N	40*	3	-179	3	-3	2
COc1cc(/C=C2\CCc3c2nc2ccccc2c3C(=O)O)cc(OC)c1OC	-10	6	-19	2	1	2
CN(C)CCN(C(=O)c1ccc2ccccc2c1)c1nc2ccc(F)cc2s1	44*!	-6	-18	/	13	0
CC(=O)c1cccc(Oc2cc(NN3CCCCC3)c([N+](=O)[O-])cc2[N+](=O)[O-])c1	45*	-3	-23	1	-1	-1
Cc1cc(C(=O)Nc2nc(-c3ccccn3)cs2)c(C)s1	62	/	/	/	/	/
O=c1[nH]c(N2CCN(Cc3ccccc3)CC2)nc2c1CCC2	-6	0	-7	2	6	/
CCO[C@@H]1OC(C(N)=O)=C[C@H](c2cn(C(C)=O)c3ccccc23)[C@H]1CCCO	-7	0	-20	2	/	0
CCCCn1c(NS(=O)(=O)c2ccc(F)cc2)c(S(=O)(=O)c2ccc(C)cc2)c2nc3ccccc3nc21	56*	/	/	/	/	/
CCOc1ccc(C2C3=C(CCCC3=O)Nc3nc(C(F)(F)F)nn32)cc1OC (stereo unspecified)	-7	-2	-11	/	-2	0
CCN1CCCc2cc(CCNC(=O)Nc3ccc(OC)c(OC)c3)ccc21	70*	/	/	/	/	/
CCCCN1C(=O)Cc2c1nc(N)c1c(N)nc(N(CCC)CCC)c(C#N)c21	39*	0	10	/	4	1
Cc1ccc(C23CC4CC(CC(C(N)=O)(C4)C2)C3)cc1	6	-6	-54	0	15	0
Nc1c(S(=O)(=O)O)cc(NC(=O)c2ccccc2)c2c1C(=O)c1ccccc1C2=O	18	26*	2	2	21	-1
NS(=O)(=O)c1ccc(N=Nc2c(O)ccc3ccccc23)cc1	10	0	-9	1	6	/
CCc1c(O)nc(SCC(=O)Nc2nc3ccccc3s2)n(C2CCCCC2)c1=O	0	12*	-23	1	4	1
CSc1ccc(OCC(=O)Nc2ccc(N3CCOCC3)c(Cl)c2)cc1	-1	0	-4	0	6	0
O=C(CCS(=O)(=O)c1ccc(F)cc1)Nc1nc(-c2ccccn2)cs1	43*	0	-14	2	-9	0
O=C(c1ccccc1)c1cc([N+](=O)[O-])ccc1N1CCOCC1	0	-1	-2	/	7	-1
O=C1CN(CC(=O)N2CCCCC2)c2ccccc2O1	11	-3	-45	/	/	1
CC1=C(C#N)C(=O)NC(=O)/C1=C\c1ccc(-c2cc(C)c(C)cc2[N+](=O)[O-])o1	24	15*	-13	0	7	3
COc1cc(COCC2CCN(Cc3cccnc3)CC2)cc(OC)c1	-10	/	/	/	/	/
COc1ccc(Nc2oc(COc3ccc(Cl)cc3)nc2C#N)cc1	41*	-3	24	/	9	-1
Cc1c(C(=O)O)cccc1-c1ccc(/C=N/Nc2ccc(Br)cc2)o1	/	17*	-31	/	/	57*
SMILES	PriA SSB inh	FadD28 FP inh	PrP UTR inh	TcdB GH inh	Mtb hypoxia rep	BioA inh
CN1C(=O)SC(Nc2ccccc2C(=O)O)C1=O (stereo unspecified)	-9	0	-27	/	9	/
COCc1cc(=O)n2[nH]c(-c3ccc(C)cc3)cc2n1	-22	-3	-34	/	4	-1
COc1ccc(-n2c(N)cc(=O)nc2SCC(=O)N2CCN(c3ccccc3)CC2)cc1	7	0	-93	0	4	2
Cc1cc(C)c(C#N)c(SCc2nnc(-c3ccccc3[N+](=O)[O-])o2)n1	-2	2	-38	1	-6	/
CCOc1ccc(Nc2ccc(S(=O)(=O)N3CCOCC3)cc2[N+](=O)[O-])cc1	/	0	/	0	/	3
CCCCCCCCCCCCCCCC[N+](C)(C)C	-4	24*	-31	2	3	20
C/C(=N\N=C(/N)SC1CC(=O)N(c2ccc(Br)cc2)C1=O)c1cccs1 (stereo unspecified)	/	10*	-83	0	/	3
CCc1cc(=O)[nH]c(-n2nc(C)cc2N)n1	93*	/	/	/	/	/
Cc1noc(C)c1NC(=O)N(C)C[C@H]1Oc2c(NC(=O)C3CCOCC3)cccc2C(=O)N([C@@H](C)CO)C[C@@H]1C	/	/	/	-2	/	0
CN(C(=O)c1ccncc1)c1nnc(-c2ccccn2)s1	14	-3	-29	/	/	-1
CC1(N2CCCCC2)C(=O)c2ccccc2C1=O	3	-1	-16	1	2	/
Cc1ccc([N+](=O)[O-])cc1-c1ccc(/C=C(\C#N)c2[nH]nc(N)c2C#N)o1	5	9.4*	-38	2	14	-2
Cc1ccccc1C1CC(=O)Oc2cc(O)ccc21 (stereo unspecified)	-5	13*	-9	/	7	-6
Cc1ccc(NC(=O)CC2SC(=NN=C3NC(=O)CS3)NC2=O)cc1 (stereo unspecified)	3	/	/	/	/	/
O=C(Nc1ccc(Cl)cc1)N1CCOCC1	-1	-2	-4	0	10	0
COC(=O)c1ccc(N2CCc3ccccc32)c([N+](=O)[O-])c1	52*	1	-35	3	7	2
Cc1cc2ccccn2c1C(=O)c1cc([N+](=O)[O-])cc([N+](=O)[O-])c1	49*	1	-8	0	-2	/
CCCCCC(=O)Nc1cc(S(=O)(=O)N2CCCCC2)ccc1N1CCCCC1	-5	0	-22	0	-8	-2
COc1ccc(CNc2ncnc3c2[nH]c2cc(OC)c(OC)cc23)cc1	32	10*	-27	-1	5	-1
CC1(C)CC(=O)c2sc(NS(=O)(=O)c3ccc(Cl)cc3)nc2C1	9	/	-30	2	2	/
CCC(CO)Oc1cc(NCc2ccccc2)c2ncn(C(C)C)c2c1 (stereo unspecified)	12	0	4	-3	12	0
N#C/C(=C/c1ccc(O)c(O)c1)c1nc2ccccc2[nH]1	11	12*	-31	-1	/	-3
CC(C)Oc1ccccc1C=NNc1ccccc1[N+](=O)[O-]	82*	/	/	/	6	/
